# ± gives the standard deviation of the averaged measurements. Whole data set: some 33,000 sequences, median “E-score (dimensionless, -0.5 to 0.5)” near -0.049, cut for the highest 2% near 0.37. What follows is part of a selection rich in the highest values, with near analogues and random picks from the rest.
# Tested on: T1, PmTbr T-box DNA-binding domain (GST fusion)
# T1 sequence: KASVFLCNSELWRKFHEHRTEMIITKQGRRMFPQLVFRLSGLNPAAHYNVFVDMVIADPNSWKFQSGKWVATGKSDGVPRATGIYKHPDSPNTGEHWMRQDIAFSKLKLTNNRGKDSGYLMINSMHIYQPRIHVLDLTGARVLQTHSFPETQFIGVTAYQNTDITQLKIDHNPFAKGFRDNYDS
# Experiment: PBM E-score of 8-mer (E-score (dimensionless, -0.5 to 0.5)); Tbr is Tbrain of the sea star Patiria miniata (Pm) or the sea urchin Strongylocentrotus purpuratus (Sp); higher = stronger binding preference
# Settings: the construct has about 5 more residues each side
# In short: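 Primer extension turned Universal Agilent oligonucleotide arrays double-stranded. They were incubated with 200 nM protein in PBS (pH 7.5); the protein was a GST-fused Tbr T-box DNA-binding domain expressed in BL21 E. coli at 20 °C and purified on glutathione. Every ungapped 8-mer was scored from the scanned, quantified probe intensities, and the Universal PBM Analysis Suite gave each an enrichment E-score averaged over duplicate arrays.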
row,Sequence,PBM E-score of 8-mer
1,ATCTTAAT,-0.171 ± 0.13
2,AGAGTTAT,-0.0216 ± 0.013
3,ATGCTAAC,0.0631 ± 0.061
4,AAGTGTTC,0.298 ± 0.012
5,CTCGCTAC,0.0679 ± 0.05
6,ACACGTCA,0.361 ± 0.0048
7,GGCTTAAA,-0.302 ± 0.016
8,ACTCAGCA,-0.151 ± 0.053
9,TGACCTCA,0.0125 ± 0.0081
10,CACCTAGG,0.436 ± 0.01
11,CTCTGTGC,-0.0888 ± 0.082
12,CTTGGCAC,0.352 ± 0.016
13,AGCAGGGA,0.00886 ± 0.045
14,ATGTTAAC,0.161 ± 0.015
15,GCACCAGA,-0.03 ± 0.061
16,AAACTCTT,-0.11 ± 0.032
17,GATCGCAC,0.42 ± 0.018
18,AACACGGT,0.133 ± 0.049
19,CGCGAGAA,0.32 ± 0.0046
20,ACATTCGC,0.267 ± 0.042
21,CAAATACA,-0.164 ± 0.0057
22,GTGAAACA,0.188 ± 0.036
23,GCGACACA,0.302 ± 0.022
24,CGTGTTAA,0.409 ± 0.029
25,CTGACACA,0.344 ± 0.013
26,ACGTGTAA,0.31 ± 0.0077

row,Sequence,PBM E-score of 8-mer
1,CAGGGATA,-0.326 ± 0.061
2,AGTTGACC,-0.231 ± 0.009
3,GTCGTCAC,0.3318 ± 0.0028
4,TAGCTCAA,-0.184 ± 0.04
5,CTCGCATC,0.176 ± 0.033
6,CCACGCTA,-0.0567 ± 0.028
7,AGACCTCA,0.0571 ± 0.053
8,AGAGCAAA,-0.099 ± 0.029
9,CCACGTGC,0.149 ± 0.013
10,CTAACACA,0.374 ± 0.035
11,ATAACATC,-0.101 ± 0.065
12,CAGTTCAC,0.226 ± 0.023
13,AGCTATCC,-0.334 ± 0.059
14,GTGCGAAC,0.4794 ± 0.0017
15,AGATACTC,-0.119 ± 0.09
16,ACGTGTCC,0.0892 ± 0.034
17,TCGTTTCA,0.145 ± 0.031
18,ACATTTCA,0.125 ± 0.0075
19,ACGTGTTG,0.3744 ± 0.0004
20,ATGCTAGA,-0.158 ± 0.055
21,ATTAAGTC,-0.233 ± 0.059
22,CCGCTACG,-0.186 ± 0.064
23,GGTGTCAC,0.481 ± 0.0062
24,AAGGTTAC,-0.145 ± 0.017
25,CGTGGCTA,-0.139 ± 0.056
26,GGAGCATA,-0.0893 ± 0.017

row,Sequence,PBM E-score of 8-mer
1,CTTTCGGA,-0.0447 ± 0.021
2,AGCTGTTG,0.2441 ± 0.0021
3,CGGTGTCA,0.4 ± 0.012
4,CTGTGCTA,0.0225 ± 0.0027
5,GAACTATC,-0.095 ± 0.022
6,CTTTGGCA,0.288 ± 0.017
7,ACACCTGG,0.466 ± 0.0053
8,AGTGTGTG,0.338 ± 0.021
9,CGTGACAC,0.398 ± 0.02
10,ACGAACTG,0.0451 ± 0.03
11,CGCGAACG,0.375 ± 0.017
12,ACAATGTC,-0.048 ± 0.0089
13,AGGCACCA,-0.171 ± 0.024
14,ACTCGCAG,0.0856 ± 0.036
15,TTGCGAAA,0.349 ± 0.034
16,CACTTGGC,0.236 ± 0.038
17,GAGCACCA,-0.0664 ± 0.018
18,CGAGACTC,0.0667 ± 0.093
19,CAATCGCC,-0.0698 ± 0.068
20,TCCTCACA,0.3327 ± 0.0011
21,ACAGCGCA,-0.0538 ± 0.03
22,AAGAACCC,-0.192 ± 0.042
23,AATGCGCA,-0.0568 ± 0.095
24,ACGTCACA,0.258 ± 0.021
25,AGTCAATG,-0.195 ± 0.041
26,CACTTCAG,0.255 ± 0.025

row,Sequence,PBM E-score of 8-mer
1,AACTGACG,0.102 ± 0.036
2,CGCTAACG,0.3714 ± 0.0037
3,CTTGCACA,0.148 ± 0.026
4,AGATGTGC,0.163 ± 0.018
5,CGCGAACC,0.328 ± 0.0044
6,CATACAGG,-0.17 ± 0.0088
7,AAGTGTCG,0.44424 ± 0.0003
8,GCATATAC,-0.081 ± 0.0014
9,TGTGTGAA,0.4728 ± 0.0017
10,GTGTCATA,0.4057 ± 0.0013
11,GAAGTGAC,0.379 ± 0.017
12,AGTGCGAC,0.37 ± 0.012
13,AAGTGTAC,0.0291 ± 0.019
14,CTATTATC,-0.101 ± 0.018
15,CTTCCCCC,-0.166 ± 0.07
16,ACTTGCGA,0.386 ± 0.006
17,GGCTAGAC,-0.231 ± 0.029
18,CGTTCACA,0.406 ± 0.012
19,GAGTCACA,0.237 ± 0.0075
20,AGACTAGG,-0.0553 ± 0.059
21,AACACCCT,0.433 ± 0.017
22,CGTGACCA,0.259 ± 0.018
23,GGTGCAAA,0.393 ± 0.0071
24,CGACTCAG,-0.0525 ± 0.0052
25,TTGCGCAA,0.108 ± 0.0064
26,GGTCACAC,0.4613 ± 0.0012

row,Sequence,PBM E-score of 8-mer
1,CATCACAA,0.179 ± 0.006
2,ACACCCGG,0.3462 ± 0.00071
3,CAGACACC,0.355 ± 0.0066
4,GCAACACC,0.455 ± 0.0097
5,GAAACCGA,-0.0132 ± 0.073
6,ATCAAGCC,-0.0171 ± 0.049
7,GCTCACAA,0.132 ± 0.037
8,TACCTATA,-0.137 ± 0.041
9,GTCATCAC,0.2787 ± 0.00098
10,ACGGTGCA,0.0807 ± 0.013
11,ACGCAGCT,0.109 ± 0.075
12,GCTTCACC,0.0106 ± 0.012
13,CCCCTCGG,-0.194 ± 0.016
14,ACTGTTAG,0.217 ± 0.017
15,CCTTGAGC,-0.11 ± 0.019
16,ACCCACAT,0.203 ± 0.096
17,TATGGTGA,0.074 ± 0.043
18,ATAGCACC,0.416 ± 0.012
19,CCTTCGCG,0.2566 ± 0.0012
20,TAGTTCGA,0.16 ± 0.056
21,GAGTGTAC,-0.079 ± 0.061
22,GCGCGAAA,0.4397 ± 0.0003
23,CACCTAGA,0.324 ± 0.028
24,TACCTCAA,-0.132 ± 0.028
25,AAGGTGGT,0.3415 ± 0.002
26,GTAGTCTA,-0.207 ± 0.03

row,Sequence,PBM E-score of 8-mer
1,AACCTATG,-0.141 ± 0.019
2,GCGCGCGA,0.2759 ± 0.00057
3,ATGTGAGA,0.429 ± 0.0081
4,CGAGGTGA,0.4396 ± 0.0012
5,GTCCAACA,0.198 ± 0.045
6,CCATGAGC,-0.138 ± 0.16
7,GCCTCACA,0.224 ± 0.031
8,CTGTCACA,0.4 ± 0.0052
9,AGTTGACA,0.407 ± 0.008
10,ACGCGTTC,0.138 ± 0.014
11,GTACCTAA,-0.248 ± 0.013
12,ACACTTCT,0.4266 ± 0.0042
13,TAAGTCTA,-0.0537 ± 0.026
14,AAGTGTAA,0.381 ± 0.05
15,ACGCGACG,0.237 ± 0.016
16,CAGCGCGA,0.203 ± 0.029
17,GGTGATAA,0.413 ± 0.018
18,CGTGACAG,0.27 ± 0.015
19,CAAGGTGG,0.323 ± 0.03
20,GCTCTGAC,-0.205 ± 0.092
21,ACACCCTC,0.429 ± 0.0062
22,GGAAGCAC,-0.23 ± 0.015
23,CCACTGCC,-0.17 ± 0.095
24,TCTGACAA,0.112 ± 0.048
25,AGTGTAAA,0.287 ± 0.081
26,CCTGTGAA,0.306 ± 0.0045

row,Sequence,PBM E-score of 8-mer
1,AGGCACGG,-0.0977 ± 0.04
2,AACACCAA,0.393 ± 0.011
3,GACTCAGA,-0.213 ± 0.097
4,ATTCACGA,0.29 ± 0.0094
5,AAGGTGTC,0.4879 ± 0.0035
6,CCATTAAA,-0.239 ± 0.0035
7,ACACTTCA,0.441 ± 0.017
8,AGATGTTC,0.0612 ± 0.07
9,CCGCTATC,0.177 ± 0.0022
10,CGTTAACC,0.0384 ± 0.0052
11,ACGGTGAC,0.285 ± 0.0079
12,CACCTGTC,0.4274 ± 0.0023
13,CGTGCCAC,0.274 ± 0.03
14,GGTGATAC,0.364 ± 0.025
15,ACCGAATG,-0.119 ± 0.0097
16,AACTTGTC,0.34353 ± 0.00012
17,ATTAGGTA,-0.131 ± 0.0089
18,CTTGTCAA,0.305 ± 0.034
19,AACCTCCA,-0.158 ± 0.028
20,AATGTCGG,-0.0392 ± 0.026
21,GTGACAAA,0.428 ± 0.029

# Source: the supplement of paper PMC4166925
